Bioassay records as filed in PubChem.
RGS4 inhibitor = human RGS4 inhibition; hit rate 0.039% among 390,000; Potency, µM (top dose mostly 114 µM), usual class: inhibitors; AID 504845; P49798; Transcreener GDP fluorescence polarization, RGS4-accelerated GTP hydrolysis; also: nearly all actives have a fitted effect of over 75% in size
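MLSMR compounds (23 nl, pin-transferred) preincubated 10 min at room temperature with a 500nM (2x) first reagent, then RGS4 at 900nM (2x) plus Transcreener GDP mix added; fluorescence polarization (620/688 nm) read before and after 90 min at 30 °C.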
PTHR1 agonist = agonists of human PTHR1 parathyroid hormone receptor. AID 743266. Potency, µM (series often up to 115 µM), hits mostly activators. hit rate 0.075% among 410,000. HEK293 GP2 PTHR1 cells, GloSensor cAMP luminescence, 1 h. Q03431; also: nearly all actives have a fitted effect of over 55% in size
Target sequence (Q03431 whole entry, looked up): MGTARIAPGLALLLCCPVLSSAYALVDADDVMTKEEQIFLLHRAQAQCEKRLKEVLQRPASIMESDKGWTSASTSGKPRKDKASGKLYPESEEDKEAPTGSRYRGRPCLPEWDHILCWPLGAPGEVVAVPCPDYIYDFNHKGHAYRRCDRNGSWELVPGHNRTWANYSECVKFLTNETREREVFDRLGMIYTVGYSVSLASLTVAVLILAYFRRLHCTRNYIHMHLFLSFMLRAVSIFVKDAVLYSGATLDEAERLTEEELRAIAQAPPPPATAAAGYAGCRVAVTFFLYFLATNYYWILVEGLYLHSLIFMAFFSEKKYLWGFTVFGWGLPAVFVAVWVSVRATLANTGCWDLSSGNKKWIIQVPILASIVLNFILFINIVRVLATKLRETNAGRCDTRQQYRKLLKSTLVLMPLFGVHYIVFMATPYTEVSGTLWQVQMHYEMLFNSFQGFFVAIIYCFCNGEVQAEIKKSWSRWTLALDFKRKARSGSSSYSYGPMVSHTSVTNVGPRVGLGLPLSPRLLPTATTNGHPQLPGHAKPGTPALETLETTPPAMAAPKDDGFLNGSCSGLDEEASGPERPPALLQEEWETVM
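HEK-293-derived GP2 cells expressing PTHR1 and a GloSensor cAMP reporter, 3,000/well, plated overnight, given luciferin plus IBMX (each 0.5 mM as added) for 1 h at 37 °C, then compound for 1 h at 37 °C. Luminescence was read after 15 min at room temperature.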
LDHA inh = inhibitors of human lactate dehydrogenase A; P00338; activity change, % (values are at about 110 or 230 µM); purified LDHA, NADH/diaphorase-resazurin fluorescence; active compounds read low; hit rate 0.15% among 480,000; in the data active = activity change below about -30%; inconclusive = mostly about -25% to -30%
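Human LDH5 at 2 nM final in Tris HCl pH 7.4 with 0.06 mM NADH and 0.2 mM pyruvate, reacted 5 minutes at room temperature. Remaining NADH coupled via diaphorase/resazurin; resorufin fluorescence read at 0 and 20 minutes, normalized to enzyme-free and DMSO wells.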
BRCA1 expr act = activators of BRCA1 expression | Potency, µM (highest dose often 46.1 µM), most hits filed as activators | hit rate 1.1% among 380,000 | MCF7-BRCA1-FFLuc reporter, luminescence, 48 h; response scale: scaled: vehicle 0%, 10 µM genistein 100% | AID 624202; also: nearly all actives have a fitted effect of over 80% in size
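Reporter cells (MCF7, BRCA1 promoter-firefly luciferase) received library compounds across a concentration series for 48 h. End-point luminescence was measured and concentration-effect curves derived after normalization.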
p53 reactivator = restores transcriptional activity of mutant p53; H1299 p53-A138V BP100-luciferase reporter, luminescence, 24 h; Potency, µM (top dose mostly 92.2 µM), hits mostly activators; hit rate 0.063% among 320,000; also: nearly all actives have a fitted effect of over 45% in size
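p53-null H1299 cells stably carrying temperature-sensitive p53-A138V and a BP100-luciferase reporter were pinned with compounds (4-point, 1:5 series) and held 24 hrs at 37 deg C. Luminescence was read 10 min after detection reagent.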
Hits are given with their value; - = inactive; ? = inconclusive; . = not tested or not shown; ! = not confirmed by another sample; [ ] = another dose, or the depositor's remark. Hits are enriched below; roughly 1.1% of the tested compounds scored in any of these assays. Unless noted, calls follow the shape of the dose curve; as a rule, active = well fitted curve in the direction sought with a large enough effect; inconclusive = small, poorly fitted or top-dose-only effect, or another doubt; inactive = no such curve, though single readings can be large; an effect the other way counts as inactive or inconclusive.

SMILES | RGS4 inhibitor | PTHR1 agonist | LDHA inh | BRCA1 expr act | p53 reactivator
Cc1cc2c(cc1C)NC(=O)CC(c1ccccc1)=N2 | - | - | - | 3.16µM | .
Cc1ccc(C(=O)OCC(=O)N2CCCCCC2)c(O)c1 | - | - | - | 13µM | ?
CCCCNC(C(=O)Nc1ccc([N+](=O)[O-])cc1Br)c1ccccc1 (configuration not stated) | - | - | -31 | - | -
CCOC(=O)C1=NN(c2ccc(Cl)cc2)C(=O)C1 | - | - | - | 4µM | ?
O=C(Nc1c(F)cc(F)cc1Br)C1CCN(C(=O)N2CCOc3ccccc32)CC1 | . | . | - | . | .
c1ccc(CSCc2cn3ccccc3n2)cc1 | - | - | - | 2.8µM | -
CC(C)Sc1nc2c(c(=O)n(C)c(=O)n2C)n1Cc1cccc2ccccc12 | . | . | - | . | .
Cn1c2ccccc2c(=O)c2cc(NCCCN3CCOCC3)ccc21 | - | - | - | ? | ?
CCOc1ccc(/C=C2\CCC(C3CCCC3)C2=O)cc1 (configuration not stated) | - | - | - | 4µM | -
Cc1ccc(Oc2ccccc2NC(=O)Cn2nc(C(N)=O)c3ccccc3c2=O)cc1 | . | . | - | . | .
CN(C)CCCN(C(=O)c1ccco1)c1nc(-c2ccc(Cl)cc2)cs1 | - | - | - | - | -
N/C(=N\O)c1ccc(N2CCN(c3ncccc3C(F)(F)F)CC2)nc1 | - | - | - | 3.5µM | -
O=C(CSCc1ccccn1)N(Cc1ccsc1)C1CC1 | . | . | - | . | .
COc1cc(C(=O)NC2=NCCS2)cc(OC)c1OC | - | - | - | - | -
Nc1nc(SCc2ccccc2)ns1 | - | - | - | 11µM | ?
CNc1nn(-c2cccc(Cl)c2)nc1N | -[11.4 µM] | - | - | 10µM | -
CCOc1ccc2nc(N3CCCC(C(=O)NCC4CCCO4)C3)sc2c1 (configuration not stated) | - | - | - | 10µM | -
O=C(Cc1cccs1)N/N=C/C(Br)=C/c1ccccc1 | - | - | - | 5µM | -
Cc1cccc2c1N(Cc1ccc(OC(C)C)cc1)C(=O)C2=O | . | . | - | . | .
O=C(COc1cc(F)ccc1[N+](=O)[O-])Nc1ccc2c(c1)OCO2 | - | - | - | 3.5µM | ?
Cc1ccc(NC(=O)C(=O)NC2CCCCC2)cc1 | - | - | - | 1.3µM | ?
Cc1c2c(=O)n(-c3ccc(Cl)cc3)[nH]c2cc(=O)n1Cc1ccc(Cl)cc1 | . | . | - | . | .
CCC(=O)Nc1cccc(-c2nnc(SCC(=O)NCc3ccco3)n2C)c1 | - | - | -31 | - | -
Cc1noc(C)c1C(=O)OCC(=O)Nc1ccc(C(N)=O)cc1 | - | - | - | - | -
COc1ccc(-c2ccc(SCC(=O)NC3CCCCC3)nn2)cc1 | - | - | - | ? | -
SMILES | RGS4 inhibitor | PTHR1 agonist | LDHA inh | BRCA1 expr act | p53 reactivator
N#Cc1ccc(N2Cc3ccccc3C2=NC(=O)c2cccnc2Cl)cc1 | - | - | - | 13µM | -
O=c1c2ccccc2oc2ccc(NCCCN3CCOCC3)cc12 | - | - | - | ? | -
Nc1c(S(=O)(=O)O)cc(NC(=O)c2ccccc2)c2c1C(=O)c1ccccc1C2=O | ? | - | - | - | -
Cc1ccc(NC(=O)CCCc2ccccc2)nc1 | - | - | - | 11µM | -
c1cc(CNc2ccc3c(c2)OCCO3)ccn1 | - | - | - | - | 25µM
Cc1nc(Nc2nc(C(C)C)cc(=O)[nH]2)nc2c(C)cccc12 | . | . | - | . | .
N/C(=N\OC(=O)COc1ccc(Cl)cc1Cl)c1cccnc1 | - | - | - | 7.9µM | ?
O=C(Nc1ccc(CN2CCOCC2)cc1)c1ccc(Br)cc1 | - | - | - | ? | ?
COc1ccc(/C=C/C(=O)c2ccc(O)c(CCCl)c2)cc1C | . | . | - | . | .
Cc1c(CC(=O)Nc2ccc(C(C)C)cc2)c(=O)oc2cc(O)ccc12 | . | . | - | . | .
Cn1c(=O)n(C)c2cc(NC(=O)CN3C(=O)COc4ccc(C(C)(C)C)cc43)ccc21 | . | . | - | . | .
Cc1ccc(Nc2nc(CSc3nnnn3C)cs2)cc1 | - | - | - | 3.2µM | ?
CCOC(=O)c1c(C)[nH]c(C(C)=NNC(=O)c2cccs2)c1C | - | - | - | 2.8µM | ?
O=C(CN1C(=O)S/C(=C\c2cccc(Cl)c2)C1=O)Nc1ccc2oc(=O)ccc2c1 | . | . | - | . | .
O=C(NCc1ccccc1)c1ccc(CSc2nc3cccnc3n2Cc2ccccc2F)cc1 | - | - | -33 | . | .
COc1ccccc1C(=O)N1CCN(C2CCN(Cc3ccccc3)CC2)CC1 | - | - | - | - | .
CC(NC(=O)C1CCN(C(=O)c2cccc3ccccc23)CC1)c1ccc(F)cc1F (configuration not stated) | . | . | - | . | .
O=C1C(SCCO)=C(SCCO)C(=O)c2ccccc21 | 3.4µM | - | - | - | -
CCN1C(=O)C(=CC=CN(C)c2ccccc2)SC1=S | . | - | - | 2.5µM | .
CC(C)CSc1nsc(N)n1 | - | - | - | 13µM | -
c1ccc2sc(N3CCCCC3)nc2c1 | - | - | - | 4.47µM | .
CCN(CC)c1ccc(Nc2nc(-c3sc(NC(=O)c4ccccc4)nc3C)cs2)cc1 | . | . | - | . | .
CCn1cnc2c1c(=O)n(CC(=O)OC1CCCCC1)c(=O)n2Cc1ccccc1 | . | . | - | . | .
O=C(O)CNS(=O)(=O)c1ccc(F)c(F)c1F | . | . | - | . | .
O=C(Nc1ccc(Cl)c(Cl)c1)Nc1ccccc1O | - | - | - | 2.8µM | ?
SMILES | RGS4 inhibitor | PTHR1 agonist | LDHA inh | BRCA1 expr act | p53 reactivator
CCOC(=O)C1CCCCN1C(=O)c1oc2c(Cl)cc(C)cc2c1C (configuration not stated) | - | - | - | - | -
CCCCN(C)CCNC(=O)c1cc2cc3ccc(OC)cc3nc2o1 | - | - | - | - | -
Fc1ccc(OCc2nc(-c3cccs3)no2)cc1 | - | - | - | 7.9µM | ?
CCOc1ccccc1CN1CCC(N2CCOCC2)CC1 | - | - | -31 | - | -
CCCCOc1ccc(C(=O)C(CCC(CNC(C)(C)C)C(=O)c2ccc(OCCCC)cc2)CNC(C)(C)C)cc1 (configuration not stated) | . | . | - | . | .
O=S(=O)(NC1CCN(S(=O)(=O)c2ccc(Br)cc2)CC1)c1cccs1 | . | . | - | . | .
C[N+](C)(C)c1ccc(/C=C2\C=Cc3ccccc32)cc1 | . | . | - | - | .
NC(=S)N/N=C1\C2C3C(Br)C4C5CC(C1C53)C24 (configuration not stated) | . | . | - | . | .
Cc1nc2ccc(NC(=O)Cc3ccc(Br)cc3)cc2s1 | - | ? | - | - | -
N#CCCN(CCC#N)C(=O)COc1cc(Cl)ccc1C(N)=O | . | . | - | . | .
C=CCn1cnc2c(NCc3ccccc3)ncnc21 | - | - | - | 4µM | ?
CC(=O)Nc1ccc(N=Nc2c(C)[nH]n(C(N)=S)c2=O)cc1 | - | - | - | 10µM | -
Cc1occc1C(=O)N/N=C/c1ccc(OCc2ccccc2)cc1 | - | - | - | 6.3µM | -
CCc1noc(C)c1C(=O)Nc1sc(Cc2ccccc2)cc1C(N)=O | . | . | - | . | .
CSc1nc(-c2ccc(Cl)cc2)nn1S(=O)(=O)c1ccc(Cl)cc1 | -[11.4 µM] | - | - | 10µM | ?
O=C1c2ccccc2NC(c2ccccc2)N1c1ccc(O)cc1 (configuration not stated) | - | - | - | - | -
O=c1ccn([C@@H]2O[C@H](COP(=O)(O)O)[C@@H](O)[C@H]2O)c(=O)[nH]1 | 38µM | . | . | . | .
CCOc1cc(/C=N/O)ccc1OCc1ccccc1Cl | . | . | - | . | .
